# High-throughput results (PubChem BioAssay)
# Most compounds without a hit are left out; they make up all but 3.2% or so of the library.
# Pol III holo inh – qHTS Assay for Inhibitors of DNA Polymerase III Holoenzyme System; reconstituted DNA polymerase III holoenzyme replication, biochemical; Potency, µM (top dose mostly 57.1 µM), inactives show top-dose activity change, negative = inhibition; 0.25% of 71,000 active; AID 603, 2007; also: potency is read from the fitted curve at half-maximal effect; % is scaled to controls: 0 for no effect and ±100 for the full control effect
#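 Reconstituted *E. coli* holoenzyme (0.35 nM Pol III, 1 nM beta, 154 nM SSB, 2 nM primase) was preincubated with compound for 15 min at RT. Synthesis on 1.4 nM ssM13Gori ran 35 min, then was stopped with PicoGreen/EDTA and read as dsDNA fluorescence.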
# 15-hLO inh – qHTS Assay for Inhibitors of 15-hLO (15-human lipoxygenase). Polyunsaturated fatty acid lipoxygenase ALOX15 (Homo sapiens), P16050. purified 15hLO-1, xylenol orange hydroperoxide absorbance. Potency, µM (top dose mostly 57.1 µM), inactives show top-dose activity change, negative = inhibition, actives largely listed as inhibitors. 1.4% of 74,000 active; also: potency is read from the fitted curve at half-maximal effect; % is scaled to controls: 0 for no effect and ±100 for the full control effect; nearly all actives have a fitted effect of over 55% in size
#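 Hydroperoxide formed from arachidonic acid (50 uM) by purified human 15hLO-1 (40 nM) oxidizes ferrous iron, and the ferric-xylenol orange complex is read at 573 versus 405 nm. Compounds were preincubated 15 min; reaction ran 6 min at room temperature.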
# UbGFP stabilizer – Ubiquitin-GFP Assay | Potency, µM (titrated, usually from 45.9 µM), for the others: at the top dose activation (GFP accumulation), hits mostly activators | Ubiquitin-GFP reporter cells, proteasome inhibition, GFP fluorescence; response scale: untreated = 0%, 10 µM MG-132 = 100% | 67,000 tested, under 10 active; active = well fitted activation curve with a large enough effect, not every such curve was filed as active; inconclusive = small, poorly fitted or top-dose-only effect, or another doubt; inactive = no such curve, though single readings can be large or run the other way; also: potency is read from the fitted curve at half-maximal effect
#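 U2OS Ub(G76V)-GFP reporter; O/N plating, 0.5% FBS; cpd 46 uM–2.9 nM, 4 h, 37 °C; GFP+ cell count, 488/515 nm; norm. to basal vs 10 uM MG-132; CRC fit.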
# HBB splicing – qHTS Assay for Modulators of Hemoglobin Beta Chain Splicing. HBB splicing reporter cell assay, activation; EGFP reporter with mutant IVS2-654 intron; response scale: normalised to 500 nM splice-correcting PNA. Potency, µM (titrated, usually from 46.1 µM), for the others: top-dose activation, actives largely listed as activators. 0.06% of 65,000 active. AID 925, 2007; also: potency is read from the fitted curve at half-maximal effect; 0% is about no effect
#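 Compounds were applied for 2 days to HeLa EGFP-654 cells, 500/well in Optimem with 2% FCS. The reporter's EGFP is disrupted by mis-splicing of beta-globin intron IVS2-654. Readout: summed well GFP fluorescence from 488 nm laser scanning; reference was 500 nM antisense […] 654 PNA.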
# Tau fil binding – qHTS Assay for Tau Filament Binding; recombinant tau filaments, thioflavin S fluorescence, 15 h; filaments grown with octadecylsulfate alongside compound; Microtubule-associated protein tau (Homo sapiens), P10636; Potency, µM (highest dose often 57.1 µM), inactives show at the highest dose activity change, negative = inhibition; 2% of 71,000 active;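 also: potency is read from the fitted curve at half-maximal effect; % is scaled to controls: 0 for no effect and ±100 for the full control effect; actives lower thioflavin S fluorescence by blocking filaments or displacing dye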
# Target sequence (P10636 whole entry, looked up): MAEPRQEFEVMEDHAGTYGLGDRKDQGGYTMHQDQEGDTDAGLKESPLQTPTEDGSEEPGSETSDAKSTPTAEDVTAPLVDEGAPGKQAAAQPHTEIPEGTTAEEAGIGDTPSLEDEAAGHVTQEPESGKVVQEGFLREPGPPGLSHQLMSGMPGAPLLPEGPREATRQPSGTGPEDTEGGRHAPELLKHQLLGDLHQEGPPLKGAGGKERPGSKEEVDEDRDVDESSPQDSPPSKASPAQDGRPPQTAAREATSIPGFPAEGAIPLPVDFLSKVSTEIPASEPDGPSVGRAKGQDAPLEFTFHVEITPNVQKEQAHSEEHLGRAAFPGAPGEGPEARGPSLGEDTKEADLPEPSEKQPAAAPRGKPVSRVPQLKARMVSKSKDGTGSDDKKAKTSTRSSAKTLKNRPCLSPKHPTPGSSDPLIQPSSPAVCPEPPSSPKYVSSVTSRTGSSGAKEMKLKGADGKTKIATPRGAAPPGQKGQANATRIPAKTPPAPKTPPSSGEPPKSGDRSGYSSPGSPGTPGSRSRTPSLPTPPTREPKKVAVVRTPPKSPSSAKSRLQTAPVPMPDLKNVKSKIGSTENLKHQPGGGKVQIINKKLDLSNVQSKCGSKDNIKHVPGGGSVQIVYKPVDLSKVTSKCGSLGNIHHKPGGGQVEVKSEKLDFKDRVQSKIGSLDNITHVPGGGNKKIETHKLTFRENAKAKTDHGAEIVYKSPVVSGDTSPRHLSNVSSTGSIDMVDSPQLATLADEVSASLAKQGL
#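 Assay mix: 1 uM His-tagged tau, 30 uM sodium octadecylsulfate, thioflavine S dye in HEPES/NaCl/DTT buffer. Compound is added prior to the inducer. Fluorescence after 15 h at 37 C.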
# Epigenetic mod – qHTS Assay for Epigenetic Modulators | mouse C127i GFP locus derepression, cytometry, 30 h | Potency, µM (series often up to 46.1 µM), for inactives: at the top dose GFP derepression (activation) | 0.09% of 68,000 active; also: % of control where 0% means no effect
#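 Locus derepression in mouse mammary C127i cells whose integrated CMV-GFP reporter is normally silent; GFP expression after 30 h compound treatment was quantified by counting fluorescent cells.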
# Numbers without * were called inactive; i = inactive; ? = inconclusive; nt = not tested or not shown; [ ] = dose if it differs, or a comment. Unless noted, calls follow the shape of the dose curve; as a rule, active = well fitted curve in the direction sought with a large enough effect; inconclusive = small, poorly fitted or top-dose-only effect, or another doubt; inactive = no such curve, though single readings can be large; an effect the other way counts as inactive or inconclusive.
SMILES,Pol III holo inh,15-hLO inh,UbGFP stabilizer,HBB splicing,Tau fil binding,Epigenetic mod
Nc1ccc(O)cc1C(=O)OCC(=O)C12CC3CC(CC(C3)C1)C2,0%,13µM*,-3%,0%[57.5 µM],-27%,0%
O=C1C(C2=C(O)c3ccccc3C2=O)=Nc2ccccc21,-9%,-27%,-10%,nt,6.3µM*,?
CCCCNc1cc(NC(C)=O)cc2cc(OC)c(OC)cc12,-6%,-9%,3%,-1%,25µM*,0%
O=c1[nH]c2c(cc1CNCCN1CCOCC1)c(-c1cccc(F)c1)nn2-c1ccccc1,-7%,0.032µM*,-2%,-5%,?,-2%
Cc1cccc(C)c1NC(=O)Nc1cccs1,-4%,25µM*,-5%,1%,-18%,1%
CC(C)C12CC[C@@]3(CC[C@H]4[C@@](C)(CCC[C@]4(C)C(=O)O)[C@@H]3C1)[C@@H](CN)C2,10%[11.4 µM],12%[11.4 µM],9%[9.17 µM],3%[9.22 µM],16%[11.4 µM],3%[9.22 µM]
CCCCCCCCCCCCCCCCOC[C@@H](COCC(F)(F)F)OP(=O)(O)OCO,-7%,nt,-8%,1%,2%,0%
CC(=O)c1c(OCC(=O)O)ccc2c(C)cc(=O)oc12,nt,nt,nt,nt,nt,2%[20.6 µM]
Oc1ccccc1C(=S)N1CCCCCC1,-5%,?,-11%,0%,25µM*,0%
COCCn1c(=N)c(C(=O)NCCc2ccccc2)cc2c(=O)n3cccc(C)c3nc21,-3%,4%,2%,1%[9.22 µM],3.2µM*,-3%
CC(C)c1ccccc1OCCCCCNCCO,-1%,2%,22%,0%[9.22 µM],13µM*,-2%
CN(C)c1ccc(-c2ccc3ncnc(-n4ccnc4)c3c2)cc1,-5%,10%,16%,1%,3.2µM*,5%[9.22 µM]
CC1CCC2C(=O)N3C(CCC(C)[C@@H]3c3ccc(-c4ccco4)cc3)C(=O)N2C1c1cccc(N2CCCC2=O)c1 (stereo partly specified),nt,5µM*,nt,3%[9.22 µM],nt,nt
O=C1CCCC2=C1C(c1ccc3c(c1)OCO3)c1c([nH]n(-c3ccccc3)c1=O)N2 (stereo unspecified),-13%,-7%,nt,1%[0.369 µM],195%,2%
CN1CCc2c(sc3c2C(=O)NC(c2cn(Cc4ccccc4)c4ccccc24)N3)C1 (stereo unspecified),-6%,3.2µM*,nt,5%[0.369 µM],?,-2%
COC(=O)[C@@H]1[C@@H](O)[C@]2(O)c3ccccc3O[C@]2(c2ccccc2)[C@H]1c1ccccc1,nt,-1%[11.4 µM],nt,1%[9.22 µM],nt,nt
Cc1nc2nc(-c3ccco3)[nH]n2c(=O)c1Cc1ccccc1,-3%,16µM*,2%,-2%,91%,0%
O=C(Nc1ccccc1)N1CC=C(c2ccc(F)cc2)CC1,-3%,?,7%,-1%,-4%,2%
CC1(C)C(=O)NC2=C1C(=O)C(=O)c1ccccc12,-6%,?,4%,nt,?,1%
CC(=O)[C@H](CC(C)C)NC(=O)[C@@H](CC(C)C)NC(=O)[C@H](CC(C)C)NC(=O)OCc1ccccc1,-3%,-8%[25.6 µM],0.79µM*,nt,?,5%
Cc1ccc(S(=O)(=O)/C=C\C#N)cc1,-13%,-3%[25.6 µM],-1%,nt,35%,-1%
COc1ccccc1NC(=O)C1(C)Cc2ccccc2C(=O)O1 (stereo unspecified),-9%,12%,-1%,-1%,2%,nt
O=C(COC(=O)c1cccc(S(=O)(=O)N2CCN(c3ccccc3)CC2)c1)NCc1ccco1,-14%,25µM*,-3%,-2%[57.5 µM],50%,0%
Cn1c(=O)[nH]c(=O)c2c1nc(SCC(=O)O)n2CCc1ccccc1,-4%,6.3µM*,nt,1%[0.369 µM],15%,-2%
Cc1ccc(N=Cc2ccc[nH]2)c(O)c1,-8%,?,20%,-1%[9.22 µM],-6%,3%
SMILES,Pol III holo inh,15-hLO inh,UbGFP stabilizer,HBB splicing,Tau fil binding,Epigenetic mod
COc1cc(-c2ccc(N=Nc3ccc4c(S(=O)(=O)O)cc(S(=O)(=O)O)c(N)c4c3O)c(OC)c2)ccc1N=Nc1ccc2c(S(=O)(=O)O)cc(S(=O)(=O)O)c(N)c2c1O,2.5µM*,?,-5%,0%[20.6 µM],13µM*,?
Cc1ccc(-c2nc3ccccc3[nH]2)s1,-3%,-13%,-13%,1%,13µM*,-2%
CN1CCN(c2ncc3nc(-c4cc(F)cc(F)c4)c(=O)n(CCC#N)c3n2)CC1,-9%,49%,-1%,0%,-26%,2%[9.22 µM]
COc1cccc(Cn2c(=O)c(-c3cccs3)nc3cnc(Nc4ccccc4)nc32)c1,4%,5%,1%,3%,157%,0%[9.22 µM]
CC(=O)[C@@H]1CC[C@@H]2[C@@H]3CC=C4C[C@H](OS(=O)(=O)O)CC[C@@]4(C)[C@H]3CC[C@]21C,-5%,6%,3%,1%,5%,-1%
O=C1C=CC(=O)C2=C1C1c3ccccc3C2c2ccccc21,nt,0.79µM*,nt,0%,nt,nt
CCC(C)NC(=O)c1ccccc1C(=O)NC(C)CC (stereo unspecified),-3%,1%,-16%,0%,3%,-3%
O=C(NCCCN1CCOCC1)c1ccc(-n2c(=O)c(=O)[nH]c3ccccc32)cc1,nt,0%,nt,nt,nt,nt
CCOC(=O)OCC1OC(C#CC(C)(C)C)C=CC1OC(=O)OCC (stereo unspecified),nt,4%[11.4 µM],nt,2%[9.22 µM],nt,nt
Nc1ncnc2c1nc(Br)n2C1CC(O)C(CO)O1 (stereo unspecified),nt,-9%,nt,nt,nt,nt
COc1ccc(OC)c(Nc2cc(-c3ccccc3)nc(N)n2)c1,-1%,?,-5%,-5%,16µM*,2%
Cc1ccc(-c2c3c([nH]c(=S)c2C#N)CCCC3)o1,-1%,10µM*,-8%,-2%,?,13%
CCCCCc1nnc(NC(=O)C2CCCO2)s1 (stereo unspecified),-3%,0%,2%,3%,8%,5%
C/C=C1\C(=O)C[C@H]2[C@@H]3CCC4=CC(=O)CC[C@]4(C)[C@H]3CC[C@]12C,1%,-9%,nt,-1%,171%,nt
O=C1CCCC2=C1C(c1ccc(Br)cc1)c1c([nH]c(=S)[nH]c1=O)N2 (stereo unspecified),3%,25µM*,-7%,0%,8%,1%
O=C(O)Cn1c(=O)oc2cc(S(=O)(=O)N3CCOCC3)ccc21,-2%,-4%,21%,1%,-2%,nt
CCC(C)Nc1ccc(NC(C)CC)cc1 (stereo unspecified),7%,?,nt,1%,16µM*,nt
